Screening results as filed in PubChem BioAssay.
EPAC2 antag: validation of human EPAC2 antagonists; AID 1645886; Potency, µM (doses to about 112 µM), for inactives: at the highest dose activity, negative = inhibition, usual class: inhibitors; EPAC2 Rap1B BODIPY-GDP exchange, fluorescence; Q8WZA2; actives 1.7% (n = 16,000);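 also: 100% = activation by cAMP agonist control; nearly all actives have a fitted effect of over 40% in size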
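Normalized against a 6.5 mM cAMP agonist control, compounds were tested on 100 nM EPAC2 exchanging Rap1B-bound BODIPY-GDP (250 nM) for 50 uM GDP. Fluorescence drop (ex 480, em 540 nm) was tracked at room temperature over 30 min at 5-min intervals.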
EPAC1 ag val: validation of human EPAC1 agonists; O95398; EPAC1 Rap1b BODIPY-GDP exchange, fluorescence; Potency, µM, inactives show max response, positive = active, most hits filed as activators; actives 1% (n = 16,000); also: nearly all actives have a fitted effect of over 70% in size
The depositor's hits bear a star; i = inactive; ? = inconclusive; ! = a repeat was not active; [ ] = remark or other dose. In the library only some 2.9% were active in any assay of this set; here they are far more common. Calls follow the shape of the dose curve; as a rule, active = well fitted curve in the direction sought with a large enough effect; inconclusive = small, poorly fitted or top-dose-only effect, or another doubt; inactive = no such curve, though single readings can be large; an effect the other way counts as inactive or inconclusive. Unless noted, % is scaled to controls: 0 for no effect and ±100 for the full control effect; potency is read from the fitted curve at half-maximal effect.

SMILES | EPAC2 antag | EPAC1 ag val
COC(=O)C1=C(C)NC(C)=C(C(=O)OCC(C)=O)C1c1ccccc1[N+](=O)[O-] (stereo not given) | -8% | 9%
COc1ccc2ccc(=O)oc2c1CC=C(C)C | ? | -40%
CC(=O)Nc1ccc(SC[C@H](C)CN2CC[C@H](C(C)(C)C)CCC2=O)cc1 | 56µM* | -1%
Cc1[nH]c2ccccc2c1/C=C/c1cnc2ccccc2n1 | -5% | 9%
CN(Cc1ccco1)c1nc(-c2cccc(C#N)c2)nc2ccccc12 | -12% | 100µM*
O=C(NCc1cccnc1)c1cnn(-c2nccc(-c3cccs3)n2)c1C1CC1 | 9% | -8%
CN(C)CCC=C1c2ccccc2COc2ccccc21 | 5% | -4%
O=P(O)(O)C(O)(Cc1cnc2ccccn12)P(=O)(O)O | -13% | 12%
COc1ccccc1C(=O)N[C@@H]1c2ccccc2C2(CCN(Cc3cccnc3)CC2)[C@H]1O | -3% | 6%
COc1ccc(OC)c(-c2cc(Cl)c3c(c2)CC(CNC(=O)c2cccnc2SC)O3)c1 (stereo not given) | -26% | 16%
O=S(=O)(O)Oc1ccc(C(c2ccc(OS(=O)(=O)O)cc2)c2ccccn2)cc1 | -11% | 22%
COc1ccc(-c2nc3cnc(Nc4cccc(OC)c4)nc3n(CCC#N)c2=O)cc1 | 3% | 100µM*
COc1ccccc1CNc1nc(-c2ccc3c(c2)OCO3)nc2ccccc12 | -23% | 100µM*
COC(=O)c1ccccc1-c1cc(C)cc2c1OC(CNC(=O)c1cnc(C)cn1)C2 (stereo not given) | 2% | -7%
Cc1[nH]c2ccccc2c1/C=C/c1ccc2ccccc2n1 | -14% | 100µM*
Cc1cc(C)c(S(=O)(=O)Nc2ccccc2C(F)(F)F)c(C)c1 | 45µM* | 6%
CCCCCCCCCCCCCCCC[n+]1ccc(/C=C/c2c(C)[nH]c3ccccc23)cc1 | ? | -45%
NC(Cc1c[nH]c2ccccc12)C(=O)O (stereo not given) | -7% | 25%
Cc1ccc2c(/C=C/c3ccc(N(C)C)cc3)ccnc2c1C | 6% | 100µM*
C[C@@H]1[C@H](c2ccccc2)OCCS(=O)(=O)N1Cc1cccc(C(F)(F)F)c1 | ? | -121%
CN(Cc1ccco1)c1nc(-c2ccoc2)nc2ccccc12 | 25µM* | ?
CC(C)=CCc1c(O)cc(C)oc1=O | 0% | -12%
COc1ccc(C(=O)N2CCC3(CCCN(Cc4cc(C(F)(F)F)cc(C(F)(F)F)c4)C3)CC2)cc1 | 35µM* | -78%
Cc1sc(N)c(C(=O)c2cccc(C(F)(F)F)c2)c1C | 56µM* | -44%
COC(=O)C1=C(C)NC(C)=C(C(=O)OCCCN2CCC(c3ccccc3)(c3ccccc3)CC2)[C@H]1c1cccc([N+](=O)[O-])c1 | ? | 13%
SMILES | EPAC2 antag | EPAC1 ag val
Cc1c(CC(C)(C)C(=O)O)n(Cc2ccc(Cl)cc2)c2ccc(F)cc12 | 45µM* | -9%
O=C(Nc1ccc(/C=C/c2ccc(NC(=O)c3cc(S(=O)(=O)O)c4cccnc4c3O)cc2S(=O)(=O)O)c(S(=O)(=O)O)c1)c1cc(S(=O)(=O)O)c2cccnc2c1O | 22µM* | ?
CCCCCCCCCCCCCCCC[n+]1ccc(/C=C/c2c[nH]c3ccccc23)cc1 | 491% | ?
Cc1cccnc1-c1cccc2c1OC(CNC(=O)C(=O)c1ccccc1)C2 (stereo not given) | ? | -6%
COC(=O)[C@H]1[C@H]2C[C@@H]3c4[nH]c5cc(OC)ccc5c4CCN3C[C@H]2C[C@@H](OC(=O)COc2ccc(OC)cc2)[C@@H]1OC | -2% | 1%
COc1ccc(S(=O)(=O)NCc2nc(N3CCCC3)c3cccc(C)c3n2)cc1OC | -19% | 6%
CCCCCCCCCCCCCCCCCCOCC(COP(=O)([O-])OCC[N+](C)(C)C)OC (stereo not given) | 7% | -24%
COc1cccc(Nc2ncc3nc(-c4ccccc4)c(=O)n(C4CC4)c3n2)c1 | -12% | -37%
CC[C@]1(O)C[C@H]2CN(CCC3=c4ccccc4=N[C]3[C@@](C(=O)OC)(c3cc4c(cc3OC)N(C)[C@H]3[C@@](O)(C(N)=O)[C@H](O)[C@]5(CC)C=CCN6CC[C@]43[C@@H]65)C2)C1 | -14% | 20%
COc1cc(-c2noc(C)c2-c2ccc3[nH]ccc3c2)cc(OC)c1OC | 79µM* | -73%
NC1[C@H]2CN(c3nc4c(cc3F)c(=O)c(C(=O)O)cn4-c3ccc(F)cc3F)C[C@@H]12 (stereo not given in full) | -6% | -6%
COc1ccc(S[C@@H](CCN2CC[C@H](C)CCC2=O)c2ccccc2)cc1 | ? | -31%
Nc1ncnc2c1nc(Br)n2C1OC2COP(=O)(O)O[C@@H]2C1O (stereo not given in full) | 1.3µM* | 0.45µM*
CCCN(CCC)c1ccc(/C=C/c2ccnc3ccccc23)cc1 | 262% | 100µM*
COC(=O)C1=C(C)NC(C)=C(C(=O)OC(C)(C)CN(C)CCC(c2ccccc2)c2ccccc2)C1c1cccc([N+](=O)[O-])c1 (stereo not given) | -28% | ?
O=c1c(-c2ccc(O)cc2)coc2cc(O)cc(O)c12 | -18% | -5%
CC(=O)c1ccc2c(c1)N(CCCN1CCN(CCO)CC1)c1ccccc1S2 | 54% | 7%
CC(C)N=C(N)/N=C(\N)Nc1ccc(Cl)cc1 | -10%[56.6 µM] | -17%
COc1cc(-c2ccc(Cl)cn2)cc2c1OCCN(S(=O)(=O)C[C@]13CC[C@H](CC1=O)C3(C)C)C2 | -29% | -8%
COc1cc(OC)c(C(C)=O)c(O)c1C | -9% | -17%
CCOC(=O)[C@@](C)(N)Cc1ccc(O)c(O)c1 | 6%[56.6 µM] | -3%
COc1ccc(-c2nc3cc(F)ccc3cc2CN(C(=O)c2cccs2)C2CC2)cc1 | -20% | -11%
CCCC[C@@]1(C2CCCC2)Cc2cc(OCC(=O)O)c(Cl)c(Cl)c2C1=O | 14µM* | -6%
O=C[C@H](O)[C@@H](O)[C@@H](O)[C@H](O)CO | -1% | -42%
NCCC[C@H](N)C(=O)O | 4% | 6%
SMILES | EPAC2 antag | EPAC1 ag val
Nc1ncnc2c1ncn2[C@@H]1O[C@H](COP(=O)(O)OP(=O)(O)OP(=O)(O)OP(=O)(O)OC[C@@H]2O[C@H](n3cnc4c(N)ncnc43)[C@@H](O)[C@H]2O)[C@@H](O)[C@H]1O | -1% | 19%
CCCCC[C@H](O)/C=C/[C@H]1[C@H](O)CC(=O)[C@@H]1CCCCCCC(=O)O | 14µM*! | -15%
Cc1[nH]c2ccccc2c1/C=C/c1nccc2ccccc12 | ? | 28%
COc1ccc(OC)c(C(=O)N2CCOc3ccc(C(C)(O)CN(C)C)cc3C2)c1 (stereo not given) | 9% | -14%
O=c1c2ccccc2oc2ccc(Oc3ccccc3)cc12 | ? | 100µM*
Cc1ccccc1C1(CC(=O)N2CCCCC2C)CC(=O)N(Cc2cccnc2)C1=O (stereo not given) | 8% | 4%
Nc1ccc2cc3ccc(N)cc3nc2c1 | i | 100µM*
Clc1ccc(-n2cccc2CN2CCc3nnc(Cc4ccccc4)n3CC2)nc1 | 2% | -1%
CCN(CC)CCCC(C)Nc1c2ccc(Cl)cc2nc2ccc(OC)cc12 (stereo not given) | 6% | 112µM*!
COc1ccc(CN2C[C@H](Sc3nc4ccccc4[nH]3)C[C@H]2C(=O)N(C)C)c2ccccc12 | ? | 21%
